This passage reports inhibition results from PubChem BioAssay AID1578 (Sanford-Burnham Center for Chemical Genomics, 2009).

Each structure is given as a SMILES string. About 3,000 (1%) of roughly 290,000 compounds were called active. The full list was thinned out, with actives kept by preference. Values without a mark were called inactive. Cut-off read from the data, not from the text of the source: active = inhibition mostly above about 36% (no sharp cut-off); inactive = mostly below about 34%.

A short description of this experiment: inhibition of NOD1-driven NF-kB reporter – cell-based, luminescence, uHTS, primary screen (AID 1578).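 Note: HEK-293T reporter cells stimulated with the NOD1 agonist gamma-tri-DAP.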 As to conditions: NOD1-driven NF-kB luciferase reporter cells, at 4 µM, stronger effect = higher value. (A reporter such as luciferase makes a cellular process visible.)
For the compound `COc1cc(/C=C2/C(=O)NN(c3ccc(Cl)c(Cl)c3)C2=O)cc([N+](=O)[O-])c1O`, the inhibition – broadly, the change of the read-out against control, counted positive when it falls – was 14.3%. On to `Cc1nc2ccccc2c2oc(C(=O)NCc3ccc4c(c3)OCO4)cc12`, for which the inhibition was 38.5%. The value for `CC(=O)Nc1cccc(C(=O)/C=C/c2ccc(F)cc2)c1` was -34.5%; that for `c1ccc(NC2=NCCN2CC2CCCC2)cc1` was -17.2%. Regarding `Cc1cc(C2=NNC(=NC3CCCCC3)SC2)c(C)n1-c1c(C)n(C)n(-c2ccccc2)c1=O`, the inhibition is 2.7%. For `COc1ccc2c(c1)c1ccc3c(c1n2C)C(=O)C=CC3=O`, the inhibition was 0.4%.

Take `COc1cc2ncnc(NCc3ccccc3)c2cc1OC`: the inhibition is -4.6%.

For the compound `CN(C)S(=O)(=O)c1ccc(-c2csc(N/N=C/c3ccc(O)cc3)n2)cc1`, the inhibition was 12.3%. For `CCCCS(=O)(=O)N1CCN(S(=O)(=O)c2ccc(Cl)s2)CC1`, the inhibition is -11%. With `O=C(COC(=O)c1ccccc1C(=O)c1ccccc1)Nc1ccc(SC(F)F)cc1`, the inhibition is 7.1%. In the case of `Cc1cccc(C(=O)Nc2ccc(C(=O)Nc3ccc(O)cc3)cc2)c1`, the inhibition was -22.1%. As for `CCSc1nnc(NC(=O)c2cccnc2)s1`, the figure is -21.5%.

Take `CNC(=S)N/N=C/c1cn(Cc2ccc(C)cc2)c2ccccc12`: the inhibition is 70.4% (active). For the compound `Cn1c(N2CCCC2)nc2c1c(=O)n(Cc1ccc(Cl)cc1)c(=O)n2C`, the inhibition is -9.4%.

Take `COC(=O)C(CC(=O)O)NCc1ccco1` (stereo not given): the inhibition is -10.9%. The value for `CC(=O)Nc1ccc(Oc2cnccn2)cc1` was -8.8%. As for `N#Cc1c(-c2ccccc2)nc(SCc2ccc(Cl)cc2)[nH]c1=O`, the figure is -2.4%; as for `O=C(c1cc(-c2ccc(Cl)cc2)n[nH]1)N1CCN(C(=O)c2ccco2)CC1`, 13.4%. `O=C(Nc1ccc(F)cc1)N(Cc1cccs1)Cc1cc2cc3c(cc2[nH]c1=O)OCO3`: the inhibition is -9.6%. As for `COc1ccc(-n2ncc3c(N4CCC(C)CC4)ncnc32)cc1`, the figure is -5.4%. The value for `CC(=O)c1c(C(C)=O)c(C)n(-c2cccc([N+](=O)[O-])c2)c1C` was -27.2%; that for `COc1ccc(C(=O)NCc2nnc(SCC(=O)N3CCOCC3)o2)cc1` was 37.2% (active). As for `CCN(CC)CCn1c(NC(=O)c2ccccc2O)nc2ccccc21`, the inhibition is 19%. As for `CCOP(=O)(OCC)C(NC(=O)Nc1ccccc1)c1ccccc1` (stereo not given), the figure is -11.6%; as for `CN=c1scc(-c2ccccc2F)n1/N=C/c1ccc[nH]1`, 101% (active); as for `Cc1ccccc1C(=O)Nc1ccccc1`, -15.4%. The value for `CCc1cc2c3c(c1)C(C)CC(C)(C)N3C(=O)C2=O` (stereo not given) was -3.6%; that for `Cc1[nH]nc(SCC(=O)Nc2cccc(O)c2)c1[N+](=O)[O-]` was -37.4%; that for `COc1cc(/C=N/O)cc(Br)c1OC` was 6.6%. On to `O=C(CCl)Nc1cccc(Oc2ccccc2)c1`, for which the inhibition is 75.3% (active). The value for `CCn1ncc([N+](=O)[O-])c1C(=O)n1nc(C)cc1C` was -22.7%. In the case of `O=C(c1ccc(N2CCCC2)c([N+](=O)[O-])c1)N1CCN(c2ccccn2)CC1`, the inhibition is -8.1%. The value for `Cc1nn2c(SCC(=O)c3cccs3)cc(C(C)(C)C)nc2c1-c1ccccc1` was 5.2%; that for `CCN1CCN(Cc2ccc(C(=O)Nc3ccc(C)c(NCc4cnc(NC(=O)OC)cn4)c3)cc2C(F)(F)F)CC1` was -2.2%. For `Cc1cccc(NS(=O)(=O)c2ccc(NC(=O)N3CCCCC3)cc2)c1`, the inhibition is 22.5%. As for `CCOC(=O)c1ccc(NC(=O)C2(c3ccccc3)CCCC2)cc1`, the inhibition was 14%. As for `COc1cccc(CNC(=O)COc2ccc(C(=O)c3ccccc3)cc2)c1`, the figure is 4%; as for `O=C(COc1ccc2c3c(c(=O)oc2c1)CCC3)Nc1ccc(CN2CCOCC2)cc1`, -11.6%. Turning to `Cc1cc(C(=O)CCl)c(C)n1-c1c(C)n(C)n(-c2ccccc2)c1=O`, the inhibition is 42.5% (active). The value for `C=CCc1cc(Cl)ccc1OCCNCCCOC` was -15.8%; that for `COCCN(Cc1cc2cc(C)ccc2n2nnnc12)C(=S)Nc1ccc(C)cc1` was 10.5%. In the case of `COc1ccc(C(=O)Nn2c(SCC(=O)NCC3CCCO3)nc3ccccc3c2=O)cc1` (stereo not given), the inhibition is 64.6% (active). `O=C(O)CCCN1C(=O)/C(=C\c2ccco2)SC1=S`: the inhibition was -3.5%.

For `CN(CCCCCCCCC(=O)/C=N/O)Cc1ccccc1`, the inhibition was -3.1%. As for `Cc1nc2ccc(C(=O)NCc3ccc4c(c3)OCO4)cc2s1`, the figure is 11.9%; as for `Cc1c(Cl)cccc1NC(=O)Nc1ccccc1C(N)=O`, -30%; as for `O=C(Nc1cccc(NC(=O)c2cccs2)c1)c1ccc([N+](=O)[O-])o1`, 36.9% (active).

Regarding `CCOC(=O)c1cnc(N2CCN(c3ccccc3)CC2)[nH]c1=O`, the inhibition was 1.6%. Regarding `CCN1CCN(CCCNC(=O)C2c3ccccc3C(=O)N(C)C2c2ccc(OC)cc2)CC1` (stereo not given), the inhibition was -21.6%. In the case of `CC(C)CSC1=NSC2=NC(=O)/C(=C\c3cccs3)C(=N)N12`, the inhibition is 41.8%. As for `Cc1ccc(NC(=S)NC(NC(=O)N(C)C)C(Cl)(Cl)Cl)cc1` (stereo not given), the inhibition was -18.2%. As for `O=C(C#Cc1ccccc1)c1cccc([N+](=O)[O-])c1`, the inhibition is 79.8% (active). For the compound `COc1cc(C=C(c2nc3ccccc3s2)c2nc3ccccc3s2)ccc1O`, the inhibition was 7.4%. With `Cc1ccc(-c2nc(-c3ccccn3)no2)cc1`, the inhibition was 89.5% (active). The value for `Cc1cc(OCC(=O)NCCN2CCOCC2)cc(C)c1Cl` was 84.9% (active); that for `O=C(COc1cccc(Cl)c1)Nc1nc(-c2ccc(S(=O)(=O)N3CCOCC3)cc2)cs1` was 53.1%. Turning to `O=C(NCc1ccccc1)C1=C[C@@H](c2csc3ccccc23)C[C@@H](OCc2ccc(CO)cc2)O1`, the inhibition is 43.8% (active). The value for `COc1ccccc1N1CCN(C(=O)CSc2nc3ccccc3nc2N2CCC(C)CC2)CC1` was 58.1% (active). As for `O=C(N/C(=C/c1ccc(Br)cc1)C(=O)N1CCCC1=O)c1ccco1`, the figure is 63.5% (active); as for `Cc1ccc(NS(=O)(=O)c2c(C)[nH]c(C)c2C(=O)N2CCCCC2)cc1F`, -24.4%.

For `COc1ccccc1-c1cc(C(F)(F)F)nc(S(=O)(=O)CCCC(=O)Nc2cc(C)on2)n1`, the inhibition is 37%. The value for `Cc1ccc(C)c(NS(=O)(=O)c2csc(C(N)=O)c2)c1` was -9.7%. Consider `Cc1ccc2c(c1)c1c(n2CC(O)Cn2ccnc2C)C(=O)CCC1` (stereo not given), for which the inhibition is -18.6%. The value for `CC(C)(C)c1ccc(NC(=O)COc2ccc(-n3ccnc3)cc2)cc1` was 74.6% (active); that for `Cc1c(Cl)c([N+](=O)[O-])nn1CCCC(=O)Nc1cccc(O)c1` was -0.3%. As to `CC(=O)Nc1ccc(NC(=O)c2nc(S(=O)(=O)Cc3ccccc3)ncc2Cl)cc1`, the inhibition is 11.7%.

In the case of `CCCCNS(=O)(=O)c1ccc2nc(SCC(=O)Nc3ccccc3)[nH]c2c1`, the inhibition was -15.3%. The value for `Cc1ccc(NS(=O)(=O)c2cn(C)c(=O)n(C)c2=O)cc1C` was -34.3%; that for `COC(=O)C(=Cc1ccccc1[N+](=O)[O-])C(=O)OC` was 28.4% (active). In the case of `Cc1nn(Cc2cccc(C(=O)Nn3cc([N+](=O)[O-])cn3)c2)c(C)c1[N+](=O)[O-]`, the inhibition was 0.9%. As for `COC(=O)c1cn(NC(=O)c2cc([N+](=O)[O-])ccc2F)c(=O)c2ccccc12`, the figure is 78% (active); as for `O=[N+]([O-])c1cc([N+](=O)[O-])c(Oc2cccnc2Br)cc1NN1CCCCC1`, 5.9%; as for `CC(Cl)C(=O)Nc1ncc(C(F)(F)F)cc1Cl` (stereo not given), -12%. As to `CN(C)/C(=N\S(=O)(=O)c1ccccc1)c1ccccc1`, the inhibition is -32.6%.

On to `CC(=O)Nc1ccc(C2=NNC(=Nc3ccc(S(=O)(=O)N4CCOCC4)cc3)SC2)cc1`, for which the inhibition was -12.4%. The value for `CSC1=NSC2=NC(=O)/C(=C\c3cccs3)C(=N)N12` was -30%. As for `COc1cc(CNc2ccc(C(=O)O)cc2)cc(Br)c1OCC(=O)NC(C)(C)C`, the figure is -27.4%; as for `CC(=O)Nc1ccc(S(=O)(=O)N/N=C/c2cccnc2)cc1`, -27.3%; as for `COc1ccc2[nH]c(=O)c(CN(CC3CCCO3)C(=S)Nc3ccccc3)cc2c1` (stereo not given), -31.7%.

Turning to `CCc1ccccc1NC(=O)c1cc(-c2ccc(OC)cc2)on1`, the inhibition was -2%. Consider `O=C(Nc1cccc2[nH]ncc12)c1ccc(F)cc1`, for which the inhibition is -0.2%. Take `COc1ccc(Cn2c(C)c(C)c(C#N)c2NC(=O)Nc2ccc(F)cc2)cc1`: the inhibition is -50%. Regarding `CC(C)Cn1c(N)c(C(=O)COC(=O)c2ccc(O)cc2)c(=O)n(C)c1=O`, the inhibition is -0.8%. With `COc1ccc(C(=O)Nn2c(SCC(=O)NC3CCCCC3)nc3ccccc3c2=O)cc1`, the inhibition is 88% (active). As for `COCC(=O)N(Cc1cc2cc(OC)ccc2[nH]c1=O)c1ccc(C)cc1`, the figure is -12.1%; as for `CCN(CC)S(=O)(=O)c1ccc(N2CCCC2)c(NS(=O)(=O)c2ccccc2)c1`, 4.1%. Turning to `O=C(CN1C(=O)c2ccccc2S1(=O)=O)c1ccccc1`, the inhibition is -2.1%. As for `Cc1nc(NCc2ccco2)c2c(C)c(C)sc2n1`, the figure is 97.6% (active); as for `Cc1cccc(-n2ncc3c2CCCC3NC(=O)C2CCOCC2)c1C` (stereo not given), 9.8%. The value for `COc1ccc(CNC(=O)CSc2nc3ccc(C)cc3[nH]2)cc1OC` was 0.6%; that for `C=C1C(=O)O[C@@H]2[C@H]1[C@@H](OC(=O)/C(C)=C/C)C/C(C)=C\C(=O)/C=C(\C)[C@@H]2O` was 54.7% (active). As for `C[C@]12C=CC(=O)C=C1CC[C@@H]1C2C(O)C[C@@]2(C)C1CC[C@]2(O)C(=O)COC(=O)CCC(=O)NC(CC(=O)O)C(=O)O` (stereo not given in full), the figure is -8.1%; as for `C[C@@H]1C[C@@H]2OC(=O)[C@]3(C)[C@H]2[C@@H](OC3(C)O)[C@]2(C)C(=O)C=C[C@H]12` (stereo not given in full), -7.5%. As to `CC(=O)Nc1cc(-c2ccc(Cl)cc2)nn1-c1ccccc1`, the inhibition is -11.7%. On to `Cc1ccc(NCc2cccnc2)c(Br)c1`, for which the inhibition is -14.3%. The value for `COc1ccc(NC(=O)c2ccc(C)cc2)cc1` was -19.2%. As for `Cc1noc(C)c1COC(=O)[C@@H](NC(=O)c1ccccc1Cl)C(C)C`, the inhibition was -17.3%. Consider `CCCOc1cccc(C2C(C(=O)c3ccco3)=C(O)C(=O)N2c2nnc(C)s2)c1` (stereo not given), for which the inhibition is -7.8%. For `COC(=O)C1=C(C)Nc2c(c(=O)n(C)c(=O)n2C)C1c1cccnc1` (stereo not given), the inhibition was -10.6%. The value for `Cc1ccccc1C(CC(=O)c1cccs1)C(C#N)C#N` (stereo not given) was 85.2% (active).
